Results filed as inconclusive are left out. Calls of active or inactive are those of the source. Calls follow the shape of the dose curve; as a rule, active = well fitted cell-killing curve with a large enough effect; inconclusive = small, poorly fitted or top-dose-only effect, or effect the other way; inactive = no such curve, though single readings can be large or run the other way.
Test: Viability qHTS for spleen associated tyrosine kinase inhibitor (SYKi) drug resistant MV4-11 cells (AID 1963824); also: nearly all actives have a fitted effect of over 35% in size
Settings: SYKi-resistant MV4-11 viability, CellTiter-Glo, 72 h; series mostly up to 45 µM
Summary of the method: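 SYK-inhibitor-resistant MV4-11 AML cells were seeded at 500 per well onto compound and cultured 72 hours (37 °C, 5% CO2). CellTiter-Glo was then added, and after 10 min at room temperature, luminescence gave viability.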
Potency is read from the fitted curve at half-maximal effect.

Row | Compound | Potency
1 | C=C1C(=O)O[C@@H]2[C@H]3C(=C)[C@@H](O)C[C@H]3C(=C)C[C@@H](O)[C@@H]12 | 3.66 µM (active)
2 | COC(=O)C1(C)CCC(O)C2(C)c3cc(O)c(C(C)C)cc3C(O)C(OC(C)=O)C12 (configuration not stated) | inactive
3 | O=C(NCCCNc1nc(Nc2ccc(N3CCOCC3)cc2)ncc1C1CC1)C1CCC1 | 0.166 µM (active)
4 | CC1Oc2cc3c(-c4c(O)cc(O)c5c(O)c6c(cc45)OC(C)C(C)C6=O)c(O)cc(O)c3c(O)c2C(=O)C1C (configuration not stated) | 4.61 µM (active)
5 | C=C(CO)C(=O)O[C@H]1CC(=C)[C@@H]2C[C@H](O)C(=C)[C@@H]2[C@H]2OC(=O)C(=C)[C@@H]21 | 1.61 µM (active)
6 | COC(=O)C1(C)CCC(O)C2(C)c3c(O)cc(C(C)C)cc3C(O)C(OC(C)=O)C12 (configuration not stated) | inactive
7 | CN1CCC(O)(c2ccc(F)cc2)C(C(=O)c2ccc(F)cc2)C1 (configuration not stated) | inactive
8 | CN1[C@H]2C[C@H](OC(=O)[C@H](CO)c3ccccc3)C[C@@H]1[C@@H](O)C2 | inactive
9 | COC1CC(O[C@H]2CC[C@]3(C=O)C4CC[C@]5(C)[C@@H](C6=CC(=O)OC6)CC[C@]5(O)[C@@H]4CC[C@@H]3C2)OC(C)C1O[C@@H]1O[C@H](CO)[C@@H](O[C@@H]2O[C@H](CO)[C@@H](O)[C@H](O)[C@H]2O)[C@H](O)[C@H]1O (some centres not stated) | 0.123 µM (active)
10 | C[C@@H]1Cc2c(Cl)cc(C(=O)N[C@@H](Cc3ccccc3)C(=O)O)c(O)c2C(=O)O1 | 0.286 µM (active)
11 | CCCCCCCCC(=O)NCc1ccc(O)c(OC)c1 | inactive
12 | C=C(C)C(=O)O[C@H]1[C@@H]2[C@H](C)C(=O)O[C@@H]2C[C@@H](C)[C@@H]2C=CC(=O)[C@]21C | 1.14 µM (active)

Reference: PubChem BioAssay (NCATS)
